# Results taken from PubChem BioAssay.
# Calls of active or inactive are those of the source.
# Columns and labels:
# [1] = binders of probe aFSTL3 on microarray, primary screen, stem cell growth factor project, biochemical, small-molecule microarray, fluorescence 635/667 (AID 1064); settings: higher = more signal;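 also: measures binding of the biotinylated anti-FSTL3 antibody to printed compounds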
# [2] = binders from COS7 lysate, DM2A8 probe, primary screen, torsin A project, cell lysate, small-molecule microarray, fluorescence 635/667 (AID 1065); settings: higher = more signal, COS7 lysate expressing mutant human TOR1A
# [3] = binders of probe aFGF2 on microarray, primary screen, stem cell growth factor project, biochemical, small-molecule microarray, fluorescence 635/667 (AID 1067); settings: higher = more signal;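 also: measures binding of biotinylated aFGF2 protein to printed compounds on slides; z-score merges feature fluorescence and signal-to-noise across triplicate slides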
# [4] = binders of probe aFGF10 on microarray, primary screen, stem cell growth factor project, biochemical, small-molecule microarray, fluorescence 635/667 (AID 1071); settings: higher = more signal;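 also: score merges 667 nm spot intensity and signal to noise from triplicate slides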
# [5] = target: Neurogenic locus notch homolog protein 2 (Homo sapiens) (UniProt Q04721); assay: Notch2 binders on small-molecule microarrays, primary screen, biochemical, small-molecule microarray, 635 nm fluorescence, stem cell growth factors (AID 1073); settings: Notch2 binding, higher = more signal
# Chain of Neurogenic locus notch homolog protein 2 (Homo sapiens) (Q04721 whole entry, looked up, canonical isoform): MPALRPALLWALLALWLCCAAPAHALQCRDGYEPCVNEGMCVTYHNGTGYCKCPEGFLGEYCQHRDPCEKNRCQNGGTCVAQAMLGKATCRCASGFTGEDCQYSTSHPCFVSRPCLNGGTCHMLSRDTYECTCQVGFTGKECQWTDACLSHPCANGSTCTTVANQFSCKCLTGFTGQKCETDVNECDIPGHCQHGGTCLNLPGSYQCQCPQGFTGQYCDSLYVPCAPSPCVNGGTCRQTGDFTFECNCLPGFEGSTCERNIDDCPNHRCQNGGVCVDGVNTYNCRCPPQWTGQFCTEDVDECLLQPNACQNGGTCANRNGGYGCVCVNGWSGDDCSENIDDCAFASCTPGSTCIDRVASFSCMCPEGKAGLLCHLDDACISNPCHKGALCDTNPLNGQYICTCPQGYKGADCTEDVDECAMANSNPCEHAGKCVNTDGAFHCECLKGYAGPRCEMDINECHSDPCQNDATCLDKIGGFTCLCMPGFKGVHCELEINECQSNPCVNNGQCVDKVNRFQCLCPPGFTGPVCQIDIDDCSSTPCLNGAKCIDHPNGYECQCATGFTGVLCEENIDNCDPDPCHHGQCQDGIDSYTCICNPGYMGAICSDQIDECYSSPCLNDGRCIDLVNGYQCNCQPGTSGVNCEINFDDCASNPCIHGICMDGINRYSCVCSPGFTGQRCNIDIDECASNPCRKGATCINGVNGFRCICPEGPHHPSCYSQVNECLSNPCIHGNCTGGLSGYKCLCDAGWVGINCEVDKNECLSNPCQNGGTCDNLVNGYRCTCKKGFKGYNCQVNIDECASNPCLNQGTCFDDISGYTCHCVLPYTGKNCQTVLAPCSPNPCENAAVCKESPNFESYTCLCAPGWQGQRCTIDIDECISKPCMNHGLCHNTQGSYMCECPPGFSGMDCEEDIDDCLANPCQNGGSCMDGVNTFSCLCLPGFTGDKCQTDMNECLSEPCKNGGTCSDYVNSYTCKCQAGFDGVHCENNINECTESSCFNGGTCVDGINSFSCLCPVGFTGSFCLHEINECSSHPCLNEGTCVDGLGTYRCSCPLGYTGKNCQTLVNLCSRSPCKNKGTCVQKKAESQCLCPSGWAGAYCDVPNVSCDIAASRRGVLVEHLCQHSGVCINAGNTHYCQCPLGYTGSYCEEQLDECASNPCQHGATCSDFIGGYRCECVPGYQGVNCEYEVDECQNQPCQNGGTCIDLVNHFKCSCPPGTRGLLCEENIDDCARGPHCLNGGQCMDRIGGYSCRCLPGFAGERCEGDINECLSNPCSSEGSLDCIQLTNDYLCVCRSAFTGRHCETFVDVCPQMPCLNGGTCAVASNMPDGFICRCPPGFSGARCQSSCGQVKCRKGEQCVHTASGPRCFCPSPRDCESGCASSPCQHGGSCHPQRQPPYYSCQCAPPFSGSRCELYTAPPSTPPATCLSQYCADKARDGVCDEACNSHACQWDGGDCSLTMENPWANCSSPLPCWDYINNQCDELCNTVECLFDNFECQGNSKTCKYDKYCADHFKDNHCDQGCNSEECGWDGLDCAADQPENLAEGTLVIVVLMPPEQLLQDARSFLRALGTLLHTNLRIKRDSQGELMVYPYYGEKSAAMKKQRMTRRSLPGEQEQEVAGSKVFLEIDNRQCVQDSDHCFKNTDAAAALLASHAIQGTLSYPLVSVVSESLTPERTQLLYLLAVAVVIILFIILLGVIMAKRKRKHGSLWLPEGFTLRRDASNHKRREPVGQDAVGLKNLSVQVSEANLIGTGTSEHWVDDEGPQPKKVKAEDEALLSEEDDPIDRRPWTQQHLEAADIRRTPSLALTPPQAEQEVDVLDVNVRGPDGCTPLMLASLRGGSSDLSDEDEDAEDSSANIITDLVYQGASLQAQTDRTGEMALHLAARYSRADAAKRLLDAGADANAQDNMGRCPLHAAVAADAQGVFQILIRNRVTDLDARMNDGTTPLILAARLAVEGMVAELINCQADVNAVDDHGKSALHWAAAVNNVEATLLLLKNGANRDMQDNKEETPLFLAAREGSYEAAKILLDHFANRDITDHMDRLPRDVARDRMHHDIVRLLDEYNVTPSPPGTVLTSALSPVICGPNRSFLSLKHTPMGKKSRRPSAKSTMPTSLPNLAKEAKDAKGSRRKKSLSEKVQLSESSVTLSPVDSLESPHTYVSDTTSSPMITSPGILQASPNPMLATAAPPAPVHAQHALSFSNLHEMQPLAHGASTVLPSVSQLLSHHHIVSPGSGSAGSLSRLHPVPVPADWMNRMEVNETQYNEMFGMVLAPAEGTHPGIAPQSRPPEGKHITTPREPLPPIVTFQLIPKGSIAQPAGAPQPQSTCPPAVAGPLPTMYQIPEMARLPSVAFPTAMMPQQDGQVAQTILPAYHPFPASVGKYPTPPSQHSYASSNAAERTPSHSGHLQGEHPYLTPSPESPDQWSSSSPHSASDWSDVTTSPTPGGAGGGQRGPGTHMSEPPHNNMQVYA
# [6] = target: Pro-neuregulin-1, membrane-bound isoform (Homo sapiens) (UniProt Q02297); assay: NRG1 binders on small-molecule microarrays, primary screen, psychiatric disease protein project, biochemical, small-molecule microarray, fluorescence 635/667 (AID 1075); settings: NRG1 binding, 635 nm fluorescence, higher = more signal;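 also: score combines 667 nm spot fluorescence with signal to noise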
# [7] = test system: Neuregulin-1 EGF-like domain; assay: binders of neuregulin-1 EGF-like domain, primary screen, biochemical, small-molecule microarray, 635 nm fluorescence (AID 1081); settings: small-molecule microarray binding, higher = more signal;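 also: binding of the protein to compounds printed on small-molecule microarray slides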
# [8] = FRG1 promoter luciferase signal modulators, primary screen, FRG1 inhibition for FSHD, cell-based, C2C12 myotubes, firefly/Renilla luciferase, luminescence (AID 1084); settings: higher = more signal, called active from +8 up or from −8 down
# [9] = binders of probe aFST on microarray, primary screen, stem cell growth factor project, biochemical, small-molecule microarray, fluorescence 635/667 (AID 1086); settings: higher = more signal;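 also: score merges 667 nm fluorescence with signal-to-noise of each printed compound spot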
# [10] = binders of probe aHhip on microarray, primary screen, stem cell growth factor project, biochemical, small-molecule microarray, fluorescence 635/667 (AID 1087); settings: higher = more signal;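 also: score merges spot fluorescence at 667nm with spot signal to noise ratio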
# [11] = test system: PRMT1 (protein arginine N-methyltransferase 1); assay: PRMT1 binders on small-molecule microarrays, primary screen, biochemical, small-molecule microarray, 635 nm fluorescence (AID 1088); settings: small-molecule microarray binding, higher = more signal;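 also: binding of Prmt1 protein to compounds spotted on small-molecule microarray slides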
# [12] = yeast growth modulation, basal conditions, primary screen, YJM789 clinical isolate, OD600, 24 h (AID 1089);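 also: growth of clinical yeast isolate S. cerevisiae YJM 789 seeded 1000 cells per well; test concentration not given here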; settings: S. cerevisiae YJM789 growth, higher = more signal, called active from +8 up or from −8 down
# [13] = fission yeast growth modulation, primary screen, strain 972, OD600, 24 h, no modulator (AID 1090);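 also: basal condition with compound alone and no growth modifier present; test concentration not given here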; settings: S. pombe 972 growth, higher = more signal, called active from +8 up or from −8 down
# [14] = S. cerevisiae growth modulation with rapamycin, primary screen, strain BY4716, OD600, 96 h (AID 1091); settings: higher = more signal, called active from +8 up or from −8 down; also: test concentration not given here
# [15] = target: Torsin-1A-interacting protein 2 (Homo sapiens) (UniProt Q8NFQ8); assay: LULL1 binders on small-molecule microarray, primary screen, cell lysate, human LULL1 lysate, 635/667 nm fluorescence (AID 1092); settings: hLULL1 lysate binding, 635 nm fluorescence, higher = more signal;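 also: probe is lysate of COS7 cells overexpressing human LULL1; score merges per-feature 667 nm fluorescence with signal-to-noise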
# [16] = E. coli growth modulation, two-sided OD650, primary screen, E. coli filamentation project, strain DRC41, 24 h (AID 1093); settings: OD650, 24 h, higher = more signal, called active from +8 up or from −8 down;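 also: MC1000 strain lacking acrAB efflux and sulA so SOS filamentation is blocked; test concentration not given here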
# [17] = small-molecule microarray binders of probe aLefty2, primary screen, biochemical, biotinylated probe, 635/667 nm fluorescence (AID 1094); settings: higher = more signal;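 also: score merges spot fluorescence near 667 nm with spot signal-to-noise ratio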
# [18] = test system: Noggin (protein binding on small-molecule microarray); assay: Noggin binders on small-molecule microarray, primary screen, biochemical, 635/667 nm fluorescence (AID 1095); settings: 635 nm fluorescence, higher = more signal;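 also: score merges 667 nm feature fluorescence with signal to noise over triplicate slides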
# [19] = target: Neurogenic locus notch homolog protein 3 (Homo sapiens) (UniProt Q9UM47); assay: NOTCH3 binders on small-molecule microarray, primary screen, biochemical, 635/667 nm fluorescence (AID 1096); settings: NOTCH3 binding, 635 nm fluorescence, higher = more signal
# Chain of Neurogenic locus notch homolog protein 3 (Homo sapiens) (Q9UM47 whole entry, looked up): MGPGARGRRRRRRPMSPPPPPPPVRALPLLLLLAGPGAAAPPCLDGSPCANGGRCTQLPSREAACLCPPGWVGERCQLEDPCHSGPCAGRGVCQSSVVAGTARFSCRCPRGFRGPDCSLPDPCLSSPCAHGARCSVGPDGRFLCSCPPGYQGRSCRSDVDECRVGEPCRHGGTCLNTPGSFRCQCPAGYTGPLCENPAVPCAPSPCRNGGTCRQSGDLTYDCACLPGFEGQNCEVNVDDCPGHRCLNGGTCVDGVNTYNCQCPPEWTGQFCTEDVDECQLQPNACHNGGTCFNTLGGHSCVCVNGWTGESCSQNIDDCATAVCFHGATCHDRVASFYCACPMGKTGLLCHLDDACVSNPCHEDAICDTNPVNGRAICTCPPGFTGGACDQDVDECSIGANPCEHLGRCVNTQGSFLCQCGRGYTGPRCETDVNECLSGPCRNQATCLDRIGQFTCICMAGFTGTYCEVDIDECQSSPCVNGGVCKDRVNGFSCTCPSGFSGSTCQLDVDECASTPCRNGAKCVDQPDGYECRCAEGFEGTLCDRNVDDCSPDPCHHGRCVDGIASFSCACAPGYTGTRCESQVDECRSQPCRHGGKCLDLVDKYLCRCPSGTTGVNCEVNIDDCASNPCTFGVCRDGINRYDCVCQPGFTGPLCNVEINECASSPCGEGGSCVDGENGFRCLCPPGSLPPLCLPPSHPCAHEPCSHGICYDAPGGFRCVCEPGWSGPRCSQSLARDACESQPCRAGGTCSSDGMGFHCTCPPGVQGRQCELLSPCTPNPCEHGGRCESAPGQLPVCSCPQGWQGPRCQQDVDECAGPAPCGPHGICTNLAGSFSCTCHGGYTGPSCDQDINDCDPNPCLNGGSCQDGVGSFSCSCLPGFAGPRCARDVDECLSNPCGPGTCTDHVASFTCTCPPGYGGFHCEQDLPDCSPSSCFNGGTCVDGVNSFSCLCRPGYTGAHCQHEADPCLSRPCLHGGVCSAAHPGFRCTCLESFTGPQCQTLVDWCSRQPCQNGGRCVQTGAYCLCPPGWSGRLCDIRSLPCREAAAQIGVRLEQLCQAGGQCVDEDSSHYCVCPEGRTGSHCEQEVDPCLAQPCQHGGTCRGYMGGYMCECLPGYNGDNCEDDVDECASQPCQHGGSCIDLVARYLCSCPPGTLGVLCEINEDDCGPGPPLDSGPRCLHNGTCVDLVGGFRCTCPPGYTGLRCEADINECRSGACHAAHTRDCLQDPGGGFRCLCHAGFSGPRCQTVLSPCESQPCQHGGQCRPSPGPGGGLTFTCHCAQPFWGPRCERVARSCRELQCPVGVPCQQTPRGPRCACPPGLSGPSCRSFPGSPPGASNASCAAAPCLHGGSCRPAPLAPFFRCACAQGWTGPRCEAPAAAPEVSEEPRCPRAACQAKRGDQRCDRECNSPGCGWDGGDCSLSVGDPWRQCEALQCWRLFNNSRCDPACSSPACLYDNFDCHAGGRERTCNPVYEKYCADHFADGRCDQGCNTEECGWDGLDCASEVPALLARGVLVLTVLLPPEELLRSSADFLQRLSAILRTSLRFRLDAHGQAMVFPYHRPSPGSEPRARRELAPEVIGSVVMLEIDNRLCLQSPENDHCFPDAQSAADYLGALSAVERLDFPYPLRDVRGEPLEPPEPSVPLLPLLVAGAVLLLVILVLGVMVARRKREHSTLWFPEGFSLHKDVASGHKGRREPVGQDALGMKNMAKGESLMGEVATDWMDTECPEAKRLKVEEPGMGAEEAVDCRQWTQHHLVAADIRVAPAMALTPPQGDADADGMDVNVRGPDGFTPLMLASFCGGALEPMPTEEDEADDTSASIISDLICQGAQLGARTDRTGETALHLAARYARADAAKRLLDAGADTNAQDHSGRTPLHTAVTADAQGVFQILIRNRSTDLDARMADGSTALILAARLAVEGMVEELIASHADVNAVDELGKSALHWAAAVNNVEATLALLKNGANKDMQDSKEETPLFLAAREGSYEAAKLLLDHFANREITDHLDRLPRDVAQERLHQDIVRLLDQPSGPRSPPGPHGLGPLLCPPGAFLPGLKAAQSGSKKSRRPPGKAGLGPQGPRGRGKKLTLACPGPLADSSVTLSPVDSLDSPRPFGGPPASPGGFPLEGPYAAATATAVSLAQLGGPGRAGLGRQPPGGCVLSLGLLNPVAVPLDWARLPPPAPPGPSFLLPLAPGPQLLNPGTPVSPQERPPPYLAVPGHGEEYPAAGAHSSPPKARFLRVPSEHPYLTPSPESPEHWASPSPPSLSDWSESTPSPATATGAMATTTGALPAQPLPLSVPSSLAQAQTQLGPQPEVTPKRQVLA
# [20] = small-molecule microarray binders of probe aEGFR, primary screen, biochemical, biotinylated probe, 635/667 nm fluorescence (AID 1097); settings: higher = more signal;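 also: probe is a biotinylated anti-EGFR antibody binding compounds printed on slides; score combines fluorescence near 667 nm and signal to noise of each spot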
smiles,measurement,setting,value
C[C@@H]1CC[C@@H](C(=O)O)N[C@H]1c1cccc(N2CCOCC2)c1,composite z-score,[1],-0.406
same,composite z-score,[2],0.179
same,composite z-score,[3],-0.0428
same,composite z-score,[4],0.268
same,composite z-score,[5],0.887
same,composite z-score,[6],0.0719
same,composite z-score,[7],0.251
same,z-score,[8],-1.79 (inactive)
same,composite z-score,[9],0.253
same,composite z-score,[10],-0.134
same,composite z-score,[11],-0.618
same,z-score,[12],0.395 (inactive)
same,z-score,[13],-0.623 (inactive)
same,z-score,[14],-0.591 (inactive)
same,composite z-score,[15],0.879
same,z-score,[16],1.64 (inactive)
same,composite z-score,[17],-0.106
same,composite z-score,[18],0.377
same,composite z-score,[19],0.597
same,composite z-score,[20],-0.106
CO[C@H]1COC(=O)[C@H](C)COC(=O)[C@H](C)NC(=O)CC=C[C@H]1C,composite z-score,[1],-0.874
same,composite z-score,[2],1.28
same,composite z-score,[3],-0.145
same,composite z-score,[4],0.37
same,composite z-score,[5],0.127
same,composite z-score,[6],-0.575
same,composite z-score,[7],0.887
same,z-score,[8],-0.592 (inactive)
same,composite z-score,[9],0.0261
same,composite z-score,[10],0.124
same,composite z-score,[11],1.34
same,z-score,[12],-0.301 (inactive)
same,z-score,[13],-0.296 (inactive)
same,z-score,[14],-0.253 (inactive)
same,composite z-score,[15],0.449
same,z-score,[16],0.828 (inactive)
same,composite z-score,[17],-0.166
same,composite z-score,[18],1.29
same,composite z-score,[19],0.696
same,composite z-score,[20],-0.122
CC(CCN1CCCc2nc(C)c(C)cc21)=NO[C@H](C)c1cn([C@H](CO)Cc2ccccc2)nn1,composite z-score,[1],-0.303
same,composite z-score,[2],0.455
same,composite z-score,[3],-0.0568
same,composite z-score,[4],0.545
same,composite z-score,[5],0.531
same,composite z-score,[6],0.0463
same,composite z-score,[7],1.03
same,z-score,[8],1.53 (inactive)
same,composite z-score,[9],0.64
same,composite z-score,[10],-0.236
same,composite z-score,[11],1.56
same,z-score,[12],1.09 (inactive)
same,z-score,[13],0.374 (inactive)
same,z-score,[14],0.399 (inactive)
same,composite z-score,[15],0.894
same,z-score,[16],-0.748 (inactive)
same,composite z-score,[17],-0.0441
same,composite z-score,[18],0.633
same,composite z-score,[19],1.01
same,composite z-score,[20],0.0386
CC(CCC(=O)OC[C@H]1O[C@H](C#Cc2ccccc2)C=C[C@@H]1Oc1ccc(C)cc1)=NO[C@H](C)c1cn([C@@H]2COC[C@H]2O)nn1,composite z-score,[1],-0.484
same,composite z-score,[2],0.522
same,composite z-score,[3],-0.148
same,composite z-score,[4],0.0898
same,composite z-score,[5],-0.31
same,composite z-score,[6],-0.0103
same,composite z-score,[7],0.452
same,z-score,[8],-1.03 (inactive)
same,composite z-score,[9],-0.0115
same,composite z-score,[10],-0.134
same,composite z-score,[11],0.535
same,z-score,[12],-1.42 (inactive)
same,z-score,[13],-0.688 (inactive)
same,z-score,[14],-0.0188 (inactive)
same,composite z-score,[15],0.042
same,z-score,[16],-0.342 (inactive)
same,composite z-score,[17],-0.128
same,composite z-score,[18],0.375
same,composite z-score,[19],-0.151
same,composite z-score,[20],-0.137
CCN1C(=O)[C@H]2[C@H]3[C@H](O)[C@H](O)CC(=NOC(C)CN4CCCc5nc(C)c(C)cc54)[C@@H]3CC[C@H]2C1=O (stereo not given in full),composite z-score,[1],-0.342
same,composite z-score,[2],0.564
same,composite z-score,[3],-0.0468
same,composite z-score,[4],0.49
same,composite z-score,[5],0.724
same,composite z-score,[6],-0.0318
same,composite z-score,[7],0.963
same,z-score,[8],-0.266 (inactive)
same,composite z-score,[9],0.372
same,composite z-score,[10],0.0596
same,composite z-score,[11],1.46
same,z-score,[12],-0.0428 (inactive)
same,z-score,[13],1.19 (inactive)
same,z-score,[14],0.385 (inactive)
same,composite z-score,[15],0.404
same,z-score,[16],1.32 (inactive)
same,composite z-score,[17],0.0416
same,composite z-score,[18],1.16
same,composite z-score,[19],0.597
same,composite z-score,[20],0.012
CCOC(=O)[C@H](Cc1ccccc1)NC(=O)CCC1CC(OC(=O)NCc2cccc3ccccc23)CC2(CCCC(COC(=O)NCCOc3ccccc3)O2)O1 (stereo not given in full),composite z-score,[1],-0.591
same,composite z-score,[2],0.618
same,composite z-score,[3],-0.105
same,composite z-score,[4],0.133
same,composite z-score,[5],0.863
same,composite z-score,[6],0.972
same,composite z-score,[7],0.898
same,z-score,[8],0.688 (inactive)
same,composite z-score,[9],0.214
same,composite z-score,[10],0.204
same,composite z-score,[11],1.57
same,z-score,[12],-0.851 (inactive)
same,z-score,[13],-0.421 (inactive)
same,z-score,[14],-0.792 (inactive)
same,composite z-score,[15],3.18
same,z-score,[16],-0.325 (inactive)
same,composite z-score,[17],-0.122
same,composite z-score,[18],0.734
same,composite z-score,[19],1.12
same,composite z-score,[20],-0.0828
CCOC(=O)[C@H](CC(C)C)NC(=O)CCC1CC(OC(=O)NCc2ccc3c(c2)OCO3)CC2(CCCC(COC(=O)NCCOC)O2)O1 (stereo not given in full),composite z-score,[1],-0.412
same,composite z-score,[2],-0.224
same,composite z-score,[3],-0.0785
same,composite z-score,[4],0.197
same,composite z-score,[5],0.805
same,composite z-score,[6],-0.0383
same,composite z-score,[7],1.07
same,z-score,[8],0.619 (inactive)
same,composite z-score,[9],0.0301
same,composite z-score,[10],0.0826
same,composite z-score,[11],0.634
same,z-score,[12],0.0162 (inactive)
same,z-score,[13],0.48 (inactive)
same,z-score,[14],-0.958 (inactive)
same,composite z-score,[15],1.71
same,z-score,[16],-0.172 (inactive)
same,composite z-score,[17],-0.205
same,composite z-score,[18],0.474
same,composite z-score,[19],0.793
same,composite z-score,[20],0.0953
C[C@H]1CC[C@@H](C(=O)O)N[C@@H]1c1cccc(N2CCCC2=O)c1,composite z-score,[1],-0.304
same,composite z-score,[2],0.141
same,composite z-score,[3],-0.145
same,composite z-score,[4],0.22
same,composite z-score,[5],0.408
same,composite z-score,[6],-0.153
same,composite z-score,[7],0.17
same,z-score,[8],0.304 (inactive)
same,composite z-score,[9],0.149
same,composite z-score,[10],0.107
same,composite z-score,[11],-0.344
same,z-score,[12],0.31 (inactive)
same,z-score,[13],0.0026 (inactive)
same,z-score,[14],0.374 (inactive)
same,composite z-score,[15],0.283
same,z-score,[16],0.816 (inactive)
same,composite z-score,[17],-0.0873
same,composite z-score,[18],0.49
same,composite z-score,[19],0.408
same,composite z-score,[20],-0.123
O=C1C[C@@H](O)[C@@H](O)[C@@H]2[C@@H]3C(=O)N(C4CCCCC4)C(=O)[C@@H]3CC[C@@H]12,composite z-score,[1],-0.371
same,composite z-score,[2],0.159
same,composite z-score,[3],-0.0113
same,composite z-score,[4],0.394
same,composite z-score,[5],0.334
same,composite z-score,[6],1.05
same,composite z-score,[7],0.546
same,z-score,[8],0.129 (inactive)
same,composite z-score,[9],0.0535
same,composite z-score,[10],-0.0237
same,composite z-score,[11],0.607
same,z-score,[12],0.93 (inactive)
same,z-score,[13],-0.509 (inactive)
same,z-score,[14],-0.149 (inactive)
same,composite z-score,[15],0.905
same,z-score,[16],0.536 (inactive)
same,composite z-score,[17],-0.137
same,composite z-score,[18],0.354
same,composite z-score,[19],0.57
same,composite z-score,[20],-0.0921
CC(=O)OC[C@H]1O[C@@H](ON=C2[C@H]3CCn4c(=O)n(-c5ccccc5)c(=O)n4[C@H]3[C@H](O)[C@@H]3O[C@H]23)[C@H](OC(C)=O)[C@@H](OC(C)=O)[C@@H]1OC(C)=O,composite z-score,[1],-0.512
same,composite z-score,[2],0.617
same,composite z-score,[3],-0.0787
same,composite z-score,[4],0.582
same,composite z-score,[5],0.396
same,composite z-score,[6],0.471
same,composite z-score,[7],0.711
same,z-score,[8],0.295 (inactive)
same,composite z-score,[9],0.259
same,composite z-score,[10],-0.0024
same,composite z-score,[11],1.02
same,z-score,[12],-0.436 (inactive)
same,z-score,[13],-0.598 (inactive)
same,z-score,[14],0.083 (inactive)
same,composite z-score,[15],1.37
same,z-score,[16],0.0967 (inactive)
same,composite z-score,[17],-0.0409
same,composite z-score,[18],0.349
same,composite z-score,[19],0.785
same,composite z-score,[20],-0.0485
